TrxR1 inh: qHTS Assay for Inhibitors of Mammalian Selenoprotein Thioredoxin Reductase 1 (TrxR1): qHTS. Potency, µM (top dose mostly 114 µM), for the others: top-dose activity change, negative = inhibition, hits mostly inhibitors. recombinant rTrxR1, NADPH fluorescence consumption, selenite substrate. hit rate 1% among 390,000; also: % is scaled to controls: 0 for no effect and ±100 for the full control effect; nearly all actives have a fitted effect of over 65% in size
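Rat TrxR1 (90 nM in the dispensed reagent) was pre-reduced with 400 uM NADPH for 5 min at room temperature, then incubated with compound for 15 min. After 400 uM selenite was added, NADPH fluorescence (Ex 340/Em 450 nm) was followed for 8 min.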
HEK293 tox: qHTS of GLP-1 Receptor Inverse Agonists: Cytotox Screen; HEK293 cAMP-luciferase reporter cells, luminescence, 24 h; Potency, µM (titrated, usually from 38.3 µM), without a hit: top-dose activity change, negative = inhibition, hits mostly inhibitors; hit rate 0.13% among 410,000;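 also: loss of luciferase light is scored as toxicity; % is scaled to controls: 0 for no effect and ±100 for the full control effect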
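Step one: seed cells (200 cells/uL, DMEM with 10% Nu serum, 1% pen-strep). Step two: 12-hour incubation at 37 deg C. Step three: pin 23 nL compound, incubate 24 hr. Step four: add luciferase reagent, read luminescence 12 min later.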
TrxR1 substrate: qHTS Assay for Substrates of Mammalian Selenoprotein Thioredoxin Reductase 1 (TrxR1): qHTS. purified TrxR1 substrate turnover, NADPH consumption readout. Potency, µM (titrated, usually from 114 µM), inactives show top-dose activity change, negative = substrate turnover. hit rate 0.01% among 390,000; also: % is scaled to controls: 0 for no effect and ±100 for the full control effect; nearly all actives have a fitted effect of over 50% in size
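Rat TrxR1, dispensed at 90 nM, was prereduced with 400 uM NADPH (final) for 5 min at ~22 deg C, then incubated with compound 15 min before 400 uM selenite. A first-read NADPH fluorescence drop versus no-compound background flagged substrates.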
GLP1R ag: qHTS of GLP-1 Receptor Agonists; AID 624172, 2012; HEK293 GLP-1R CRE-luciferase, luminescence, 4-6 h; cells express a hypersensitive GLP-1R form; hit rate 0.007% among 380,000; Glucagon-like peptide 1 receptor (Homo sapiens), P43220; Potency, µM (doses to about 45.6 µM), inactives show at the top dose activation, actives largely listed as activators; also: % of control where 0% means no effect
Target sequence (P43220 whole entry, looked up): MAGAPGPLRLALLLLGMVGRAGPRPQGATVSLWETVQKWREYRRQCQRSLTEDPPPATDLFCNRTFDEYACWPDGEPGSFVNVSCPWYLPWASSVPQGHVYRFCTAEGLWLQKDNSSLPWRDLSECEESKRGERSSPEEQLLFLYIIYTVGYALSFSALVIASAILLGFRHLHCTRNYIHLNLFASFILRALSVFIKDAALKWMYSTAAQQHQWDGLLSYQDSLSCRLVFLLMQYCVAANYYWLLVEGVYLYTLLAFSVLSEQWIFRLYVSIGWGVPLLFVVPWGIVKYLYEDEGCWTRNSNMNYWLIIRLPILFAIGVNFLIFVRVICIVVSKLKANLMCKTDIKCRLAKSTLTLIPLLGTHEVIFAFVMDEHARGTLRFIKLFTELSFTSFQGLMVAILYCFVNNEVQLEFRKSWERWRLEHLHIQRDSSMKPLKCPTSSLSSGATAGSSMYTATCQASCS
GLP1R inv ag: qHTS of GLP-1 Receptor Inverse Agonists (Inhibition Mode). Glucagon-like peptide 1 receptor (Homo sapiens), P43220. HEK293 GLP-1R CRE-luciferase, luminescence, 24 h; GLP-1R form is constitutively active. Potency, µM (doses to about 38.3 µM), for the others: at the top dose activity change, negative = inhibition, usual class: inhibitors. hit rate 1.6% among 410,000; also: % is scaled to controls: 0 for no effect and ±100 for the full control effect; nearly all actives have a fitted effect of over 55% in size
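Cells are plated, allowed 12 hours at 37 deg C, then treated with compounds for 24 hr before luciferase detection reagent is added and luminescence is read after 12 min at room temperature. The HEK293 line carries constitutively active GLP-1R with a cAMP-responsive reporter.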
mIDH1 inhibitor: qHTS for Inhibitors of mutant isocitrate dehydrogenase 1 (IDH1): qHTS. IDH1-R132H enzyme, NADPH consumption, diaphorase/resazurin fluorescence. AID 602179, 2012. hit rate 0.093% among 390,000. Potency, µM (series often up to 76.6 µM), for inactives: top-dose activity change, negative = inhibition, most hits filed as inhibitors. Isocitrate dehydrogenase [NADP] cytoplasmic (Homo sapiens), O75874; also: % is scaled to controls: 0 for no effect and ±100 for the full control effect; nearly all actives have a fitted effect of over 65% in size
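IDH1-R132H (0.5 ug/mL dispensed) in pH 7.5 Tris buffer was preincubated 30 min with compound, then given a substrate mix of 0.016 mM NADPH and 2 mM alpha-KG for 80 min at room temperature; remaining NADPH was read by diaphorase/resazurin fluorescence.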
Active calls of the source: *; [ ] = another dose, or the depositor's remark. In the library only some 2.7% were active in any assay of this set; here they are far more common. Calls follow the shape of the dose curve; as a rule, active = well fitted curve in the direction sought with a large enough effect; inconclusive = small, poorly fitted or top-dose-only effect, or another doubt; inactive = no such curve, though single readings can be large; an effect the other way counts as inactive or inconclusive. Potency is read from the fitted curve at half-maximal effect.

What do the screens show for `O=C(O)/C=C/C(=O)Nc1ccccc1SC(F)(F)F`?
TrxR1 inh: 35µM*; HEK293 tox: 2%; TrxR1 substrate: 1%; GLP1R ag: -3%; GLP1R inv ag: inconclusive; mIDH1 inhibitor: 3%

What do the screens show for `Cc1cc(Br)ccc1NC(=O)CN(C)C(=O)C1CCN(c2ncnc3sc(C)c(C)c23)CC1`?
TrxR1 inh: -13%; HEK293 tox: -31%; TrxR1 substrate: -11%; GLP1R ag: -17%; GLP1R inv ag: 3.2µM*; mIDH1 inhibitor: -2%

How did CC(C)(C)C(=O)CSc1ncnc2c1cnn2Cc1ccccc1 do in these assays?
TrxR1 inh: 8%; HEK293 tox: 1%; TrxR1 substrate: 1%; GLP1R ag: 21%; GLP1R inv ag: 3.5µM*; mIDH1 inhibitor: -1%

Results for CC(=O)Nc1ccc(S(=O)(=O)N2CCN(C(=O)C3COc4ccccc4O3)CC2)cc1 (stereo unspecified) ?
TrxR1 inh: 1%[57.1 µM]; HEK293 tox: -4%; TrxR1 substrate: -5%; GLP1R ag: -3%; GLP1R inv ag: 16%; mIDH1 inhibitor: -8%

Results for COCCCNC(=O)c1ccc(Cn2c(=O)c3cccn3c3cccnc32)cc1 ?
TrxR1 inh: 1%; HEK293 tox: -23%; TrxR1 substrate: 12%; GLP1R inv ag: -27%; mIDH1 inhibitor: 1%

How did COc1ccc(CC(=O)n2[nH]c(=O)ccc2=O)cc1OC do in these assays?
TrxR1 inh: 3.5µM*; HEK293 tox: 11%; TrxR1 substrate: 11%[57.1 µM]; GLP1R ag: 3%; GLP1R inv ag: 20%; mIDH1 inhibitor: -6%

Results for c1coc(-c2nc3cc4ccccc4cc3nc2-c2ccco2)c1 ?
TrxR1 inh: 4.5µM*; TrxR1 substrate: -6%

What do the screens show for `CCc1ccc(-c2cc(C)no2)cc1S(=O)(=O)N1CCN(c2ccccc2F)CC1`?
TrxR1 inh: 29%; HEK293 tox: 4%; TrxR1 substrate: 6%; GLP1R ag: 0%; GLP1R inv ag: 4%; mIDH1 inhibitor: -4%

What do the screens show for `COc1ccc(CN2CCC(Oc3cc(C(=O)NC4CC4)ccc3OC)CC2)c(O)c1`?
TrxR1 inh: 9%; HEK293 tox: -11%; TrxR1 substrate: 1%; GLP1R ag: 0%; GLP1R inv ag: inconclusive; mIDH1 inhibitor: 0%

How did COc1ccc(-c2nc(CNC(=O)Nc3ccccc3)c(C)o2)cc1 do in these assays?
TrxR1 inh: 5%[57.1 µM]; HEK293 tox: 0%; TrxR1 substrate: -2%[57.1 µM]; GLP1R inv ag: 13%; mIDH1 inhibitor: 0%

Results for CCOC(=O)N1CCc2c(sc3c2c(=O)n(Cc2ccccc2)c(=O)n3Cc2cc(C)ccc2C)C1 ?
TrxR1 inh: 25%; HEK293 tox: 5%; TrxR1 substrate: 9%; GLP1R inv ag: 7%; mIDH1 inhibitor: -9%

What do the screens show for `O=C(CCl)Nc1c2c(nn1-c1ccccc1)CSC2`?
TrxR1 inh: 13µM*; HEK293 tox: -3%; TrxR1 substrate: -3%; GLP1R ag: 4%; GLP1R inv ag: inconclusive; mIDH1 inhibitor: 4%

What do the screens show for `Cc1ccc(-c2ccc(CCC(=O)O)n2-c2cccc(O)c2)cc1`?
TrxR1 inh: inconclusive; HEK293 tox: 9%; TrxR1 substrate: 0%; GLP1R ag: -3%; GLP1R inv ag: -2%; mIDH1 inhibitor: 5%

What do the screens show for `O=C1OCCN1C(=O)[C@H]1[C@H](c2ccc([N+](=O)[O-])cc2)C(c2ccc(F)cc2)=NN1c1ccc(Br)cc1`?
TrxR1 inh: 16%; HEK293 tox: -15%; TrxR1 substrate: -6%; GLP1R ag: -2%; GLP1R inv ag: 10µM*; mIDH1 inhibitor: -3%

Results for CC(Oc1ccccc1)C(=O)N1CCN(S(=O)(=O)c2ccc(OC(F)(F)F)cc2)CC1 (stereo unspecified) ?
HEK293 tox: -6%; GLP1R ag: 1%; GLP1R inv ag: -7%; mIDH1 inhibitor: 11%

What do the screens show for `Cc1ccc(CCNC(=O)CS(=O)Cc2nc(-c3ccccc3F)oc2C)cc1` (stereo unspecified)?
TrxR1 inh: 32µM*; HEK293 tox: 2%; TrxR1 substrate: 2%; GLP1R ag: 3%; GLP1R inv ag: -20%; mIDH1 inhibitor: -8%

Results for CCCCOc1ccc(Cn2c(=O)sc3ccccc32)cc1 ?
TrxR1 inh: 27%; HEK293 tox: 26%; TrxR1 substrate: 5%; GLP1R inv ag: 11µM*; mIDH1 inhibitor: -16%

How did COc1ccc2c(c1)c1ncn(CCN3CCCC3)c(=O)c1n2C do in these assays?
TrxR1 inh: 11%[57.1 µM]; HEK293 tox: -9%; TrxR1 substrate: 111%[57.1 µM]; GLP1R ag: 21%; GLP1R inv ag: 5%; mIDH1 inhibitor: -1%

How did COc1ccc(C(=O)NCCCn2ccnc2)cc1 do in these assays?
TrxR1 inh: 13%[57.1 µM]; HEK293 tox: -21%; TrxR1 substrate: 5%[57.1 µM]; GLP1R ag: -6%; GLP1R inv ag: -7%; mIDH1 inhibitor: 2%

What do the screens show for `O=C1C(Cl)=C(N2CCN(c3ccccc3[N+](=O)[O-])CC2)C(=O)c2ccccc21`?
TrxR1 inh: 0.79µM*; HEK293 tox: inconclusive; TrxR1 substrate: 11%; GLP1R ag: 1%; GLP1R inv ag: 67%; mIDH1 inhibitor: 5%

How did CCOC(=O)N/N=C/c1cn(CCCOc2ccccc2)c2ccccc12 do in these assays?
TrxR1 inh: 6%[57.1 µM]; HEK293 tox: 19%; TrxR1 substrate: 5%[57.1 µM]; GLP1R ag: 14%; GLP1R inv ag: 8.9µM*; mIDH1 inhibitor: -4%

How did NC(=O)c1c(NC(=O)c2noc3c2CCCC3)sc2c1CCCC2 do in these assays?
TrxR1 inh: 8%; HEK293 tox: 2%; TrxR1 substrate: 13%; GLP1R inv ag: 18%; mIDH1 inhibitor: 11%

What do the screens show for `COc1ccc(CNC(=S)NC(C)CCc2ccccc2)cc1` (stereo unspecified)?
TrxR1 inh: inconclusive; HEK293 tox: inconclusive; TrxR1 substrate: -13%; GLP1R ag: -1%; GLP1R inv ag: 10µM*; mIDH1 inhibitor: 1%

What do the screens show for `CCOc1ccc(N(C)S(=O)(=O)c2ccc(C)c(C(=O)N3CCN(Cc4ccc5c(c4)OCO5)CC3)c2)cc1`?
TrxR1 inh: 7%[57.1 µM]; HEK293 tox: 3%; TrxR1 substrate: 8%[57.1 µM]; GLP1R ag: 0%; GLP1R inv ag: 11µM*; mIDH1 inhibitor: -5%
